# Laboratory results as given in the OligoGym collection.
# Target: NUDT18
# Experiment: pooled miR-30 sensor sort-seq; sequence = guide strand
# Details: shRNA
# Further: reference of the scale not given here.
row,Sequence,sensor-assay potency score (higher = more potent)
1,TAGCTCTTGGGGCAGAATGAGA,-1.69
2,TGTCTCGGGCTCACAGTGCAGC,-1.13
3,ACTAACACCCACACTGTCTGGG,-0.0585

# Target: NUDT8
# Experiment: as above
# Details: shRNA
row,Sequence,sensor-assay potency score (higher = more potent)
1,TACAGCAGCGCCGGCACCCCAC,-1.1
2,TTGGTCAGCCGGGTCGCACTTG,-1.16
3,TTGTGCCTCCCGGTCAGGCGGC,-1.45
4,TACACCAGCAAGCACTGGCACC,-1.4
5,TGTGCACCACATCTTGGTCAGC,-0.734
6,TTTGCGGATCATACACAGGCCG,-0.907
7,TGGTCAGCCGGGTCGCACTTGC,-1.47
8,ACCACATCTTGGTCAGCCGGGT,-1.55
9,TGGGAAACTGACGTCGCCCTTG,-0.952
10,TCAGCCGGGTCGCACTTGCCGC,-1.59
11,TTGCGGATCATACACAGGCCGC,-1.79
12,ATCTTGGTCAGCCGGGTCGCAC,-1.97
